“And” between values parts separate entries of the source, which are not always exact repeats. Equal values may be shown once. Read-outs that look alike come from different tables or passages of the source.
Legend:
[1] = test system: CHEK1; details: concentration: 1 μM, replicates: in singlicate; n = 1
[2] = test system: CHEK2; details: concentration: 1 μM, replicates: in singlicate, n = 1
[3] = test system: CIT; details: concentration: 1 μM, replicates: in singlicate, n = 1
[4] = test system: CLK1; details: concentration: 1 μM, replicates: in singlicate, n = 1
[5] = test system: CLK2; details: concentration: 1 μM, replicates: in singlicate; n = 1
[6] = test system: CLK3; details: concentration: 1 μM, replicates: in singlicate, n = 1
[7] = test system: CLK4; details: concentration: 1 μM, replicates: in singlicate, n = 1
[8] = test system: CSF1R-autoinhibited; details: concentration: 1 μM, replicates: in singlicate, n = 1
[9] = test system: CSF1R; details: concentration: 1 μM, replicates: in singlicate, n = 1
[10] = test system: CSK; details: concentration: 1 μM, replicates: in singlicate, n = 1
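Also: KINOMEscan kinase panel screen.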

| Structure (SMILES) | %Inh [1] | %Inh [2] | %Inh [3] | %Inh [4] | %Inh [5] | %Inh [6] | %Inh [7] | %Inh [8] | %Inh [9] | %Inh [10] | %Inh ([2]; 1 µM) | %Inh ([3]; 1 µM) | %Inh ([4]; 1 µM) | %Inh ([6]; 1 µM) | %Inh ([7]; 1 µM) | %Inh ([8]; 1 µM) | %Inh ([9]; 1 µM) | %Inh ([10]; 1 µM) |
| --- | --- | --- | --- | --- | --- | --- | --- | --- | --- | --- | --- | --- | --- | --- | --- | --- | --- | --- |
| Nc1nccc(-c2c(-c3ccc(F)cc3)ncn2C2CCN(CC(F)(F)F)CC2)n1 [SB-236560] | 0% | 38% | 66% | 0% | 6% | 17% | 0% | 68% | 0% | 0% |  |  |  |  |  |  |  |  |
| COc1ccc(COc2cc(-n3cnc4ccccc43)sc2C(N)=O)cc1 [GSK1024304] | 0% | 0% | 29% | 27% | 48% | 17% | 12% | 0% | 4% | 0% |  |  |  |  |  |  |  |  |
| O=C1Cc2cc(Nc3nc(NCc4cccc(S(=O)(=O)C(F)(F)F)c4)ncc3C(F)(F)F)ccc2N1 | 0% | 0% | 0% | 0% | 0% | 0% | 0% | 0% | 9% | 3% |  |  |  |  |  |  |  |  |
| CN1c2ccc(CNc3ccc(F)cc3)cc2-c2c(cnn2C)S1(=O)=O | 0% | 0% | 1% | 0% | 11% | 0% | 17% | 1% | 0% | 0% |  |  |  |  |  |  |  |  |
| CCc1nc(-c2cccc(C)c2)c(-c2ccnc(NCc3ccccc3)c2)s1 | 0% | 10% | 29% | 0% | 11% | 0% | 0% | 0% | 6% | 0% |  |  |  |  |  |  |  |  |
| NCC(NC(=O)c1cc(-c2cn[nH]c2)c(-c2ccnc3[nH]ccc23)s1)c1ccccc1.O=C(O)C(F)(F)F.O=C(O)C(F)(F)F (stereo not drawn) [GSK1325775] | 37% | 86% | 96.6% | 74% | 68% | 70% | 66% | 0% | 26% | 10% |  |  |  |  |  |  |  |  |
| Cc1nnc(-c2ccc(C)c(-c3ccc(C(=O)Nc4ccc(NS(C)(=O)=O)cc4)cc3)c2)o1 [GW702865] | 0% | 30% | 7% | 2% | 0% | 2% | 0% | 37% | 1% | 0% |  |  |  |  |  |  |  |  |
| COc1cc(Nc2nccc(N3CCC(NC(=O)c4cccc(NC(C)=O)c4)C3)n2)cc(OC)c1OC (stereo not drawn) [GSK1379754] | 0% | 19% | 23% | 10% | 3% | 0% | 13% | 0% | 38% | 0% |  |  |  |  |  |  |  |  |
| CCn1cnc2c(N)ncnc21 [GW345098] | 12% | 0% | 6% | 30% | 18% | 69% | 1% | 0% | 0% | 0% |  |  |  |  |  |  |  |  |
| O=c1cc(N2CCOCC2)nc2n(Cc3cccc(F)c3)ccn12 [GSK2297430] | 0% | 0% | 26% | 33% | 0% | 30% | 45% | 0% | 0% | 0% |  |  |  |  |  |  |  |  |
| O=c1cc(N2CCOCC2)nc2n(Cc3cccc4ccccc34)ccn12 [GSK2333389] | 20% | 0% | 9% | 48% | 3% | 0% | 31% | 0% | 4% | 0% |  |  |  |  |  |  |  |  |
| Cn1ccc2ncnc(Oc3ccc(NC(=O)Nc4ccncc4)c(Cl)c3)c21 | 0% | 20% | 18% | 0% | 0% | 0% | 21% | 0% | 0% | 0% |  |  |  |  |  |  |  |  |
| COc1cc2ncn(-c3cc(OCc4sccc4Cl)c(C(N)=O)s3)c2cc1OC [GSK448459] | 0% | 6% | 27% | 39% | 23% | 2% | 14% | 0% | 18% | 10% |  |  |  |  |  |  |  |  |
| CC(C)(C)n1cnc2c(N)ncnc21 [SKF-97359] | 0% | 2% | 32% | 14% | 0% | 0% | 11% | 28% | 0% | 0% |  |  |  |  |  |  |  |  |
| O=c1cc(N2CCOCC2)nc2n(Cc3cccc(C(F)(F)F)c3)ccn12 [GSK2297543] | 0% | 0% | 27% | 17% | 20% | 0% | 6% | 0% | 0% | 0% |  |  |  |  |  |  |  |  |
| Cl.Oc1cccc(Nc2ccnc3cc(-c4ccncc4)ccc23)c1 [GW494601] | 0% | 42% | 68% | 9% | 0% | 0% | 33% | 41% | 91.9% | 65% |  |  |  |  |  |  |  |  |
| CC(C)Oc1ccc2c(-c3ccnc(Nc4ccc(N5CCN(C)CC5)cc4)n3)cnn2n1 [GW696155] | 0% | 67% | 98.7% | 97% | 96.8% | 1% | 93.7% | 58% | 65% | 34% |  |  |  |  |  |  |  |  |

| Structure (SMILES) | %Inh [1] | %Inh [2] | %Inh [3] | %Inh [4] | %Inh [5] | %Inh [6] | %Inh [7] | %Inh [8] | %Inh [9] | %Inh [10] | %Inh ([2]; 1 µM) | %Inh ([3]; 1 µM) | %Inh ([4]; 1 µM) | %Inh ([6]; 1 µM) | %Inh ([7]; 1 µM) | %Inh ([8]; 1 µM) | %Inh ([9]; 1 µM) | %Inh ([10]; 1 µM) |
| --- | --- | --- | --- | --- | --- | --- | --- | --- | --- | --- | --- | --- | --- | --- | --- | --- | --- | --- |
| Cl.Nc1ncnc2occ(-c3ccc(NC(=O)Nc4cc(C(F)(F)F)ccc4F)cc3)c12 [SB-707548] | 6% | 45% | 82% | 69% | 11% | 13% | 69% | 90.7% | 99.9% | 20% |  |  |  |  |  |  |  |  |
| Cc1c(Cn2c(C)nn3c(=O)cc(N4CCOC(C)C4)nc23)cccc1C(F)(F)F (stereo not drawn) [GSK2344444] | 10% | 0% | 9% | 29% | 0% | 0% | 13% | 0% | 0% | 0% |  |  |  |  |  |  |  |  |
| COc1ccc(Nc2nccc(N3CCC(NC(=O)Nc4cccc(C(C)=O)c4)C3)n2)cc1 (stereo not drawn) [GSK1379731] | 0% | 0% | 0% | 5% | 0% | 5% | 2% | 0% | 0% | 0% |  |  |  |  |  |  |  |  |
| COc1ccc(CNC(=O)NC2CCN(c3ccnc(Nc4ccc(OC)cc4)n3)C2)cc1 (stereo not drawn) [GSK1379727] | 0% | 27% | 19% | 19% | 0% | 0% | 14% | 16% | 0% | 0% |  |  |  |  |  |  |  |  |
| Cn1cc(-c2ccc3c(c2)CCN3C(=O)Cc2ccccc2Cl)c2c(N)ncnc21 [GSK2608885] | 35% | 4% | 65% | 25% | 0% | 1% | 0% | 0% | 99.8% | 97.6% |  |  |  |  |  |  |  |  |
| CSc1ccc(-c2cc3ncnc(SCC(=O)O)c3s2)cc1 | 0% | 2% | 1% | 0% | 0% | 0% | 0% | 17% | 18% | 0% |  |  |  |  |  |  |  |  |
| Fc1ccc(-c2ncn(CCCN3CCOCC3)c2-c2cccnc2)cc1 [SB-211743] | 0% | 0% | 0% | 24% | 0% | 11% | 2% | 0% | 0% | 0% |  |  |  |  |  |  |  |  |
| O=C(Nc1cccc(-c2nn3ncccc3c2-c2ccnc(Nc3cccc(C(F)(F)F)c3)n2)c1)c1c(F)cccc1F [GSK299495] | 5% | 0% | 0% | 18% | 100% | 0% | 25% | 8% | 98.1% | 88% |  |  |  |  |  |  |  |  |
| Cl.Cl.Cl.Fc1ccc(-c2ncn(C3CCNCC3)c2-c2ccnc(Nc3ccccc3)n2)cc1 [SB-238039] | 0% |  |  |  | 0% |  |  |  |  |  | 0% and 39% | 99.5% and 97.5% | 0% and 1% | 6% and 21% | 37% and 14% | 27% and 19% | 1% and 14% | 0% and 10% |
| CN(C1=C(c2ccccc2)C(=O)NC1=O)c1ccccc1 [SB-334860] | 0% | 16% | 37% | 24% | 12% | 0% | 6% | 0% | 18% | 6% |  |  |  |  |  |  |  |  |
| CCCCCc1nc2c(N)ncnc2n1CCCCC [SKF-97255] | 0% | 0% | 9% | 24% | 14% | 3% | 17% | 0% | 17% | 0% |  |  |  |  |  |  |  |  |
| Cc1ccc(NC(=O)c2ccnc(N3CCN(C)CC3)c2)cc1-c1ccc(C(=O)NCC2CC2)cc1 [GW775604] | 0% | 15% | 0% | 0% | 0% | 0% | 0% | 0% | 22% | 0% |  |  |  |  |  |  |  |  |
| Cc1nnc(-c2ccc3ncc(-c4ccc(S(C)=O)cc4)n3c2)o1 (stereo not drawn) | 0% | 0% | 38% | 0% | 0% | 0% | 0% | 7% | 17% | 0% |  |  |  |  |  |  |  |  |
| c1ccc(-c2cc(-c3c[nH]nc3-c3ccccn3)ccn2)cc1 [GW576604] | 0% | 6% | 27% | 5% | 12% | 0% | 11% | 26% | 0% | 0% |  |  |  |  |  |  |  |  |
| CC(=O)Nc1ccc(COc2ccc(Nc3ccnc4cc(-c5ccccn5)ccc34)cc2)cc1.Cl [GW440148] | 1% | 29% | 20% | 35% | 0% | 0% | 0% | 32% | 99.3% | 36% |  |  |  |  |  |  |  |  |
| O=C(Nc1n[nH]c2cc(-c3cccc(F)c3)ccc12)C1CC1 [SB-735464] | 0% | 0% | 20% | 12% | 9% | 22% | 7% | 0% | 2% | 2% |  |  |  |  |  |  |  |  |

Source: publication PMC5540273 (PLoS ONE, 2017)
